Screens (PubChem)
Rows were chosen to be rich in hits. Some 0.45% of all compounds tested hit in one or more screens of this group.
FMDV RLuc: antivirals against foot and mouth disease virus replicon; FMDV replicon cells, Renilla luciferase signal; 120,000 tested, 0.32% active; Potency, µM (series often up to 57.5 µM), without a hit: top-dose activity change, negative = inhibition, usual class: inhibitors; further: nearly all actives have a fitted effect of over 55% in size
FMDV antiviral: FMDV antiviral activity by firefly signal; AID 1745856; 120,000 tested, 0.23% active; Potency, µM (doses to about 57.5 µM), without a hit: top-dose activity change, negative = inhibition, hits mostly inhibitors; FMDV antiviral cell assay, firefly luciferase signal; further: nearly all actives have a fitted effect of over 60% in size
An asterisk follows results filed as active; ? = inconclusive; [ ] = another dose, or the depositor's remark. The call rests on the fitted dose curve. On the % scale 0 is the no-effect control and ±100 the full control effect; potency means the concentration at half of the fitted maximal effect.

SMILES	FMDV RLuc	FMDV antiviral
CCCCC(CC)CN=C(N)NC(N)=NCCCCCCN=C(N)NC(N)=NCC(CC)CCCC (stereo not drawn)	28µM*	?
CC(C)c1ccc(NC(=O)c2ccc(F)c(S(=O)(=O)N3CCc4ccccc43)c2)cc1	-1%	?
CC(C)CCNc1nc(-c2ccc(O)c(C(N)=O)c2)cs1	78%	0%
CCc1ccc(OCc2nnc(SCc3cc(=O)c4ccccc4[nH]3)n2CC)cc1	16µM*	?
N#Cc1c(NC(=O)c2ccnn2C(F)F)sc2c1CCCCC2	5µM*	?
CCc1c(C)sc(NC(=O)c2c(F)c(F)c(F)c(F)c2F)c1C#N	-8%	-7%
COc1cccc(C(=O)NCC(=O)NCc2ccc3cc(OC)ccc3c2)c1	1%	-23%
CC(C)Oc1ccc2c(-c3ccccc3)cc(=O)oc2c1	35%	93%
CC(OC(=O)c1ccc2c(c1)NC(=O)CS2)C(=O)c1ccccc1 (stereo not drawn)	14%	84%
O=C(Nc1ccc2ccccc2n1)c1ccc(S(=O)(=O)N2CCCCC2)cc1	32µM*	?
O=C(Cc1ccccc1)NC1CCN(c2ccc(S(=O)(=O)C(F)(F)F)cc2)CC1	3.5µM*	3.2µM*
O=C(O)c1nn(CC(=O)N2CCCCCCC2)c(=O)c2ccccc12	-2%	-9%
CCN1CCN(c2cc(-c3ccc(F)cc3)c3c(n2)CCCCCC3)CC1	11µM*	?
CCCOc1ccc2ccccc2c1CN(C)C(=O)Cc1n[nH]c(=O)c2ccccc12	?	25µM*
Cc1nc(-c2cccs2)c(CC(=O)Nc2ccc3c(c2)OCCO3)s1	9%	0%
CCCc1c(C)c2ccc(OCC(=O)c3ccccc3)cc2oc1=O	-15%	3%
CCN(CC)C(=S)Sc1ccc([N+](=O)[O-])cc1	-5%	2µM*
Cc1ccccc1OCC(=O)N1CCC(c2nc3ccccc3s2)CC1	-10%	-6%
Cc1cc(N2CCCCC2)nc(Nc2ccc(NC(=O)Cc3ccccc3)cc2)n1	13µM*	14µM*
O=C(NCc1cccc(Cl)c1)c1cc2ccc3cccnc3c2[nH]1	22%	26%
Cn1c(CN2CCOCC2)nnc1SCc1ccccc1Cl	8%	-4%
O=C(c1ccc2c(c1)nc1n2CCCC1)N1CCN(c2ccccc2)CC1	-7%	78%
COCCn1c(Br)nc2c1c(=O)[nH]c(=O)n2C	-11%	0%
CCS(=O)(=O)c1ncc(Cl)c(C(=O)N(Cc2ccccc2)Cc2ccco2)n1	-1%	22µM*
Cc1ccc(C)c(-c2csc(-c3nc(-c4ccccc4)cs3)n2)c1	-11%	34%
SMILES	FMDV RLuc	FMDV antiviral
CC(=O)c1cn(CCOc2cccc3ccccc23)c2ccccc12	13µM*	?
CCCC(C)(C)NC(=O)CCc1ccc(OC)c(OC)c1OC	8%	-2%
Cc1ccccc1CC(=O)Nc1cccc2ncccc12	9%	21%
CCCn1c(CN(C)Cc2ccccc2)nc2c1c(=O)n(C)c(=O)n2C	?	35µM*
CSC1=N/C(=C\c2ccc(-c3cccc(Cl)c3)o2)C(=O)S1	-2%	17%
COC(=O)c1ccc(Oc2c(C)oc3cc(OCc4ccc(F)cc4)ccc3c2=O)cc1	-4%	4%
COc1cc(CN(C(=O)c2cccc(Cl)c2)c2ccccn2)cc(OC)c1OC	65%	?
COc1cccc(-c2nc(-c3nc4ccccc4s3)cs2)c1OC	46%	265%
COc1ccccc1NC(=O)Cc1nn(C)c(=O)c2ccccc12	10µM*	10µM*
Cc1c(O)ccc2c(CN3CCN(c4cccc(C(F)(F)F)c4)CC3)cc(=O)oc12	13µM*	13µM*
O=S(=O)(Nc1nc2ccccc2nc1Nc1cccc(F)c1)c1cccc(Cl)c1	4µM*	3.5µM*
CCOC(=O)c1[nH]c(C)c(C(=O)NCc2ccc(F)cc2)c1C	-5%	-17%
CCc1c(C)sc(NC(=O)C(C)(C)C)c1C#N	30%	9%
Cc1ccccc1CN1CCC(N2CCCCCC2)CC1	?	25µM*
N#Cc1c(NC(=O)CSc2nccn2Cc2ccccc2)sc2c1CCC2	20%	94%
COC(=O)C1=CN(C(C)C)C=C(C(=O)OC)C1c1ccc(C)s1	15%	2%
C=CCOc1ccc(/C=C(\C)[N+](=O)[O-])cc1OC	32µM*	?
O=C(COc1ncnc2ccccc12)Nc1ccc(Cl)c(Cl)c1	4%	13%
Cc1nc2cc(-c3cccc(F)c3)nn2c(C)c1CCC(=O)N1CCN(c2ccc(F)cc2)CC1	-5%	?
Cc1ccc(CCNc2ncnc3onc(C)c23)cc1	1.6µM*	1.8µM*
O=C(N/N=C\c1cccs1)c1ccccn1	24%	0%
O=C(Nc1cccc(Cl)c1)c1nc2ccccc2nc1N1CCCC1	3%	-4%
CSc1cccc(NC(=O)NC(C)c2ccc(Cl)s2)c1 (stereo not drawn)	4%	?
Cc1cccc(-n2nnnc2Sc2nnnn2-c2ccccc2)c1C	?	-27%
COC(=O)C(C)N1C(=O)S/C(=C/c2ccc(C)o2)C1=O (stereo not drawn)	-16%	18%
SMILES	FMDV RLuc	FMDV antiviral
COc1ccc(-n2ccnc(NCCc3ccccc3)c2=O)cc1OC	5%	-2%
O=C(Nc1cccc2ncccc12)c1cccc(S(=O)(=O)NCC(F)(F)F)c1	130%	4%
CCC(NC(=O)C12CC3CC(CC(C3)C1)C2)c1ccccc1 (stereo not drawn)	23%	1%
CCCC(C)NC(=O)Nc1cc(C(=O)NC2CC2)ccc1C (stereo not drawn)	2%	0%
COc1ccccc1CNC(=O)CN1C(=O)CCCc2ccccc21	-3%	-4%
CCc1ccc(CN2CCc3nc(N4CCN(c5ccccc5F)CC4)ncc3C2)cc1	-13%	-1%
Cc1cc(C)cc(C(=O)NCCc2csc(-c3ccc(C(F)(F)F)cc3)n2)c1	2%	-15%
CC(CC(=O)NCc1ccccc1Cl)S(=O)(=O)c1ccc2c(c1)CCN2C(=O)C1CC1 (stereo not drawn)	40%	3%
Cc1ccccc1CC(=O)NCC1CCCO1 (stereo not drawn)	0%	17%
CCOc1nc2ccccc2nc1N1CCC(C(=O)Nc2ccc(C)c(Cl)c2)CC1	-3%	-6%
COc1ccc(CNC(=O)C(C)OC(=O)c2ccc3c(c2)NC(=O)CS3)cc1OC (stereo not drawn)	?	25µM*
O=C(Nc1ccc2ccccc2n1)c1ccc(S(=O)(=O)NC2CC2)cc1	-4%	-2%
O=C(O)c1cc(NCc2ccc(OCc3ccccc3)cc2)ccc1N1CCOCC1	28µM*	?
Cc1ccc(CNc2c(C)c(C)nc3nncn23)cc1	2µM*	2.2µM*
COc1ccc(NC(=O)c2nc(S(=O)(=O)Cc3ccc(C)cc3)ncc2Cl)cc1	14%	0%
NC(=O)c1nn(CC(=O)NC2CCCCCC2)c(=O)c2ccccc12	6%	14%
COc1ccc(CNCCc2c(C)[nH]c3ccc(OC)cc23)c(F)c1	7.1µM*	8.9µM*
CC(C)NC(=O)NC(=O)C(C)Sc1nc2ccccc2[nH]1 (stereo not drawn)	7%	17%
O=C(Nc1cccc(S(=O)(=O)N2CCOCC2)c1)c1ccc(OCc2cn3ccccc3n2)cc1	?	32µM*
COc1ccc(-c2c(C)c3cc(OS(=O)(=O)c4ccc(C)cc4)ccc3oc2=O)cc1	?	-31%
